KCNQ2 block = KCNQ2 (rat) channel inhibition | O88943 | CHO-K1 KCNQ2, FluxOR thallium flux, 20 min; stronger effect = lower value | B-score at 10 µM | 1.1% of 310,000 active | AID 2156;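 active = fluorescence ratio B-score at most minus 3 library SDs, with starting brightness B-score within 2 library SDs, cut at about -5.5 in these data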
Target sequence (O88943 whole entry, looked up): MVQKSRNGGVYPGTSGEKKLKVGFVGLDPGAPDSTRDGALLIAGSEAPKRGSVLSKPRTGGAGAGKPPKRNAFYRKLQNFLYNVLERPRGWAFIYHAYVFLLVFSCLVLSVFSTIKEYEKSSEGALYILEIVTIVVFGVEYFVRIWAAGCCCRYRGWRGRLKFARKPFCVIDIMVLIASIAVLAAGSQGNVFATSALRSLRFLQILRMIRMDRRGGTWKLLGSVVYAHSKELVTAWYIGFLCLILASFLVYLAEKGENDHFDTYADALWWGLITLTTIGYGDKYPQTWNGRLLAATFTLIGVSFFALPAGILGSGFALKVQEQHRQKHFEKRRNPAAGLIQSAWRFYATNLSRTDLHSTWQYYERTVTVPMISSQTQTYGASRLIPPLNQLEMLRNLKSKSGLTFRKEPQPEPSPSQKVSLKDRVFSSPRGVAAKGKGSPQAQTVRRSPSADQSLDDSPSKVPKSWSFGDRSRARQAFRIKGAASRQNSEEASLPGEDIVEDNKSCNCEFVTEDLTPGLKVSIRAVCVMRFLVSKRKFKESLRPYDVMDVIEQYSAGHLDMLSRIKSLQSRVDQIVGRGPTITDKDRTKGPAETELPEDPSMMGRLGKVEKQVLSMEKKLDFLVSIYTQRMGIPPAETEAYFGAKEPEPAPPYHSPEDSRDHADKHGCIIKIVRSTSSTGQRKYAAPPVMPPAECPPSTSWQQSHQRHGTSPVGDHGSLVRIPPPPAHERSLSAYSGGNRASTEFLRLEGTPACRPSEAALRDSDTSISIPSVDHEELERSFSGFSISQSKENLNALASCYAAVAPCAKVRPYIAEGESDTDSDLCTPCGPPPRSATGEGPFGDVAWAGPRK
KCNQ2 enhance = potentiators of rat KCNQ2 potassium channel; B-score at 10 µM; AID 2239; 0.54% of 310,000 active; O88943; CHO-K1 KCNQ2, FluxOR thallium flux fluorescence; stronger effect = higher value;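 active = fluorescence ratio B-score at least 3 SD of library B-scores, with initial fluorescence B-score within 3 of them, cut at about 5.3 in these data; same plate scores as AID 2156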;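 also: B-score of peak minus minimum over baseline fluorescence ratio after K+ and Tl+ stimulus; positive B-score means potentiation of KCNQ2 with more thallium influx and brighter signal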
KCNQ2 inh conf = confirmation of rat KCNQ2 potassium channel inhibitors. shares compounds with KCNQ2 block. KCNQ2-expressing cells, thallium flux, inhibition; stronger effect = lower value. activity change, negative = inhibition, % at 10 µM. 57% of 1,000 active. AID 493025;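 also: 0% = vehicle wells and values are ratio percent relative to vehicle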
KCNQ1 spec = selectivity of KCNQ2 inhibitors against human KCNQ1; KCNQ1-expressing cells, FluxOR thallium flux fluorescence; stronger effect = lower value; activity change, negative = inhibition, % at 10 µM; shares compounds with KCNQ2 block; 15% of 1,000 active; AID 493026;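 active = activity change at least 3 SD of negative controls below their mean in both duplicate wells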;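 also: CHO cells stably transfected with KCNQ1 and depolarized by potassium stimulus; peak minus minimum fluorescence over baseline after thallium addition; 0% = vehicle negative control and -100% = blank without thallium stimulus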
CHO parental ctr = counter-screen for KCNQ2 inhibitors: effect in parental CHO cells; thallium flux counter-screen; stronger effect = lower value; activity change, % at 10 µM; shares compounds with KCNQ2 block; 14% of 1,000 active;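 also: 0% = vehicle negative controls with stimulus buffer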
KCNQ2 patch conf = rat KCNQ2 inhibition confirmed by electrophysiology | shares compounds with KCNQ2 block | KCNQ2-expressing cells, automated patch clamp current | calls only at 10 µM | 49% of 550 active | AID 588531
Kir21 conf inh = confirmation of mouse Kir2.1 potassium channel inhibitors | shares compounds with KCNQ2 enhance | Kir2.1-expressing cells, FluxOR thallium flux fluorescence; stronger effect = lower value | Tl flux remaining, % of negative control (stronger effect = lower value), % at 10 µM | 41% of 2,300 active | AID 2032;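 active = Primary-screen hit whose thallium flux fell at least 3 control SD below untreated wells in both duplicates, with normal baseline fluorescence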;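 also: 0% = blank wells without stimulus and 100% = stimulated no-compound controls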
HEK293 ctr = counter-screen for Kir2.1 inhibitors: effect in parental HEK293 cells | FluxOR signal as % of negative control (100 = no effect), % at 10 µM | 19% of 2,300 active | FluxOR thallium flux fluorescence; 0% = unstimulated blank wells | AID 2105 | shares compounds with KCNQ2 enhance;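 active = dye signal at least 3 control SD above or below untreated wells in both duplicates, raw fluorescence within 3, either direction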;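 also: percent is based on the flux ratio of peak minus minimum fluorescence over baseline F0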
Kir21 spec = mouse Kir2.1 off-target activity of KCNQ2 potentiators. shares compounds with KCNQ2 enhance. HEK293 Kir2.1, FluxOR thallium flux fluorescence. activity over 3SD threshold, % at 10 µM. 2% of 1,200 active. AID 2345;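 active = fluorescence ratio rise of at least 3 SD above the vehicle-control mean, seen in both replicates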;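 also: 0% = vehicle mean plus 3 SD and 100% = vehicle minus no-stimulus blank window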
* marks the source's active call; other numbers are inactive results. An excerpt weighted towards active compounds, which were near 1.6% of everything screened. Unless noted, no rule for the calls is given here.

How did Cc1ccc(CN2CCC(n3nccc3NC(=O)c3ccccc3C)CC2)o1 do in these assays?
KCNQ2 block: inactive; KCNQ2 enhance: 1.67

How did OCCNc1nc(Nc2ccc(Br)cc2)nc2ccccc12 do in these assays?
KCNQ2 block: -12.2*; KCNQ2 enhance: -12.2; KCNQ2 inh conf: -26.0%*; KCNQ1 spec: inactive; CHO parental ctr: inactive; KCNQ2 patch conf: inactive; Kir21 conf inh: 30.5%*; HEK293 ctr: inactive

How did CC1(C)Cc2c(C#N)c(NCc3ccco3)nc(-c3ccco3)c2CO1 do in these assays?
KCNQ2 block: inactive; KCNQ2 enhance: 0.49

How did CC1CCC(C(C)C)C(OC(=O)Cn2c(-c3ccccc3)[n+](C)c3ccccc32)C1 (stereo not given) do in these assays?
KCNQ2 block: inactive; Kir21 conf inh: 26.5%*; HEK293 ctr: inactive

What do the screens show for `COc1ccc(CNCCc2ccc(Cl)cc2)cc1OCc1ccccc1`?
KCNQ2 block: -12.7*; KCNQ2 enhance: -12.7; KCNQ2 inh conf: inactive; KCNQ1 spec: inactive; CHO parental ctr: inactive; Kir21 conf inh: 13.5%*; HEK293 ctr: inactive

What do the screens show for `Cc1ccc(C(=O)N[C@H](C(=O)Nc2sccc2C(N)=O)C(C)C)cc1`?
KCNQ2 block: inactive

What do the screens show for `CCN(CC)CCNC(=O)c1ccc(NC(=O)C2CCN(c3ncnc4sc(C)c(C)c34)CC2)cc1`?
KCNQ2 block: inactive

How did COc1ccc(-c2n(CC(=O)OC3CC(C)CCC3C(C)C)c3ccccc3[n+]2C)cc1 (stereo not given) do in these assays?
KCNQ2 block: -10.7*; KCNQ2 enhance: -10.7; KCNQ2 inh conf: -33.5%*; KCNQ1 spec: inactive; CHO parental ctr: inactive; KCNQ2 patch conf: active; Kir21 conf inh: inactive; HEK293 ctr: inactive

What do the screens show for `CCCN(CC1CC1)c1nc(N)c(C#N)c(CC#N)c1C#N`?
KCNQ2 block: inactive

Results for CSCc1ccc(C(=O)N2CCCC(Nc3ccc4c(c3)OCCO4)C2)o1 (stereo not given) ?
KCNQ2 block: inactive; KCNQ2 enhance: 0.77

How did OCc1cn(-c2ccccc2)nc1-c1ccc(-c2nn(-c3ccccc3)cc2CO)cc1 do in these assays?
KCNQ2 block: inactive; KCNQ2 enhance: 0.53

Results for CSc1ncccc1C(=O)NCCc1ccccc1F ?
KCNQ2 block: inactive

Results for Cc1ccc(NC(=O)C2CC2C)cc1S(=O)(=O)N1CCOCC1 (stereo not given) ?
KCNQ2 block: inactive

Results for CC(C)NC(=O)CC(c1ccccc1)c1cc(Br)ccc1O (stereo not given) ?
KCNQ2 block: inactive; KCNQ2 enhance: 2.78

What do the screens show for `O=C(NCCc1ccccc1)c1ccc2nc(-c3ccco3)c(-c3ccco3)nc2c1`?
KCNQ2 block: inactive; KCNQ2 enhance: 0.57

What do the screens show for `COc1ccc(CC(=O)NNC(=O)c2ccc(NC(C)=O)cc2)cc1`?
KCNQ2 block: inactive; KCNQ2 enhance: 0.3

Results for CN1c2ccccc2C(C)(C)[C@]12C=Cc1cc(O)ccc1O2 ?
KCNQ2 block: -9.52*; KCNQ2 enhance: -9.52; KCNQ2 inh conf: -34.0%*; KCNQ1 spec: inactive; CHO parental ctr: inactive; KCNQ2 patch conf: inactive; Kir21 conf inh: inactive; HEK293 ctr: inactive

How did CCC(C)C1Nc2ccc(C(=O)NCCc3ccc(OC)c(OC)c3)cc2NC1=O (stereo not given) do in these assays?
KCNQ2 block: inactive; KCNQ2 enhance: 0.28

How did CN(Cc1ccccc1O)CC1CCCN(CCc2ccc(Cl)cc2)C1 (stereo not given) do in these assays?
KCNQ2 block: -8.98*; KCNQ2 enhance: -8.98; KCNQ2 inh conf: inactive; KCNQ1 spec: inactive; CHO parental ctr: inactive; Kir21 conf inh: 23.0%*; HEK293 ctr: inactive

Screening results (PubChem)
